DT40 TDP1 CPT – DT40-hTDP1 cell growth loss with CPT | chicken DT40 Tdp1-/-;hTDP1 cells + 20 nM CPT, ATP luminescence, 48 h | Potency, µM (doses to about 46.2 µM), without a hit: top-dose activity change, negative = growth inhibition, usual class: inhibitors | 420,000 compounds, 12% hits; further: potency means the concentration at half of the fitted maximal effect; nearly all actives have a fitted effect of over 55% in size
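Chicken DT40 Tdp1-/- cells complemented with human TDP1, 400 cells/well, exposed to compounds plus 20 nM camptothecin for at least 48 h at 37 C; viability read as ATP content by CellTiter-Glo luminescence.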
IL-1B inflam inh – inhibitors of inflammasome signaling (IL-1 beta secretion); THP-1 LPS/ATP IL-1B secretion, AlphaLISA, 16 h; hits give low values; activity change, % at 57.5 µM; 360,000 compounds, 4.7% hits; AID 743279; in the data active means activity change below about -50%; inconclusive means mostly about -30% to -49%
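THP-1 cells pretreated 1 hr with compounds (up to 57.5 uM final), then stimulated with LPS (250 ng/mL final) plus ATP (1.25 mM final); secreted IL-1B measured by AlphaLISA after 16 hr, decreased signal indicating inhibition.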
HT1080-NT tox – kills 2HG-producing HT-1080-NT fibrosarcoma cells. AID 686970. HT-1080-NT fibrosarcoma viability, CellTiter-Glo ATP luminescence, 48 h. 360,000 compounds, 1.6% hits. Potency, µM (series often up to 46.1 µM), for the others: at the top dose activity, negative = less viability, hits mostly cytotoxic;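 further: NT is the 2HG producing partner of a matched IDH1 knockdown line; potency means the concentration at half of the fitted maximal effect; 0% = DMSO-treated cells and -100% = media-only wells without cells; nearly all actives have a fitted effect of over 55% in size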
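Viability of the 2HG-overproducing fibrosarcoma line after 48 hours of compound exposure at 37 degrees C was determined by luminescence with CellTiter-Glo, and concentration-effect curves were then fitted and categorized.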
DT40 TDP1 no CPT – qHTS for Inhibitors of human tyrosyl-DNA phosphodiesterase 1 (TDP1): qHTS in cells in absence of CPT; 420,000 compounds, 15% hits; AID 686978, 2013; DT40 Tdp1-/- hTDP1 cells, no CPT, ATP luminescence, 48 h; Potency, µM (series often up to 46.2 µM), for the others: at the top dose activity change, negative = growth inhibition, hits mostly inhibitors; further: potency means the concentration at half of the fitted maximal effect; nearly all actives have a fitted effect of over 55% in size
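A cellular qHTS used chicken DT40 cells lacking endogenous Tdp1 but carrying stably transfected human TDP1. Compounds were applied without camptothecin, and cell growth kinetics were judged by ATP-dependent luminescence after ≥48 hr.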
HT1080 IDH1KD tx – toxicity to HT-1080 IDH1 knockdown cells (counter line) | HT-1080 IDH1 knockdown viability, ATP luminescence, 48 h | Potency, µM (titrated, usually from 46.1 µM), without a hit: at the top dose activity, negative = toxicity, most hits filed as cytotoxic | 360,000 compounds, 2% hits | AID 686971;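 further: potency means the concentration at half of the fitted maximal effect; 0% = DMSO wells and -100% = cell-free medium wells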
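After a 2 h attachment period, IDH1KD HT-1080 cells took pin-transferred compound for 48 h at 37 °C; ATP-based luminescence after 10 min room-temperature reagent incubation reported viability.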
* marks the source's active call; other numbers are inactive results; i = inactive; ? = inconclusive; nt = not tested or not shown. Compounds with a hit are over-represented: about 19% of the library has one in this group of screens. Unless noted, the call rests on the fitted dose curve; in most records, active means well fitted curve in the direction sought with a large enough effect; inconclusive means small, poorly fitted or top-dose-only effect, or another doubt; inactive means no such curve, though single readings can be large; an effect the other way counts as inactive or inconclusive. Unless noted, on the % scale 0 is the no-effect control and ±100 the full control effect.

SMILES	DT40 TDP1 CPT	IL-1B inflam inh	HT1080-NT tox	DT40 TDP1 no CPT	HT1080 IDH1KD tx
COc1ccc(OCC(=O)OCc2cc(=O)n3nc(-c4cccs4)sc3n2)cc1	-11%	nt	nt	-10%	nt
Cc1ccc(NC(=O)CCC(=O)N/N=C/c2ccc(O)cc2O)cc1	15µM*	175	?	16µM*	?
COc1cc(NC(=O)NCCc2c(C)nn(C)c2C)cc(OC)c1OC	1%	nt	nt	-1%	nt
Cc1ccc(S(=O)(=O)NCC(=O)NCC(=O)N2CCC(C)CC2)cc1	2%	22	19%	-20%	-3%
COc1ccc(-c2noc(CNS(=O)(=O)c3ccc(NC(C)=O)cc3)n2)cc1	?	1	-1%	-21%	-2%
CCOC(=O)c1ccsc1NC(=O)CCS(=O)(=O)c1ccccc1	?	-82*	2%	?	-15%
CCOC(=O)C1CCCN(S(=O)(=O)CCNC(=O)c2ccc3c(c2)OCO3)C1 (stereo not drawn)	-1%	-73*	3%	-6%	4%
COc1ccccc1N(C(=O)c1ccco1)C(C(=O)NC1CCCCC1)c1cc(OC)c(OC)c(OC)c1 (stereo not drawn)	-4%	3	4%	-30%	4%
CCN(CC1CCCN(CCc2cccc(F)c2)C1)C(=O)c1cc(C)oc1C (stereo not drawn)	?	?	-2%	?	-1%
COc1ccc(S(=O)(=O)NCc2ccc(C(=O)N3CCN(c4ccccn4)CC3)cc2)cc1	8.9µM*	-4	-8%	?	-5%
COc1ccccc1NC(=O)C1=C(C)Nc2c(C(=O)Nc3ccc(F)cc3)cnn2C1c1cccc([N+](=O)[O-])c1 (stereo not drawn)	?	nt	nt	23µM*	nt
CCCCCCCCN1C(=O)[C@H](CC(=O)N2CCOCC2)C[C@@]2(C(=O)OC)CCCCC=C12	18µM*	0	-17%	15µM*	-3%
O=C(CCCc1nc2ccccc2s1)NNC(=O)CCN1CCN(Cc2ccccc2)CC1	-4%	41	-2%	-8%	-2%
COc1ccccc1N1CCN(Cc2ccc(C(=O)O)cc2)CC1	-3%	36	1%	-4%	2%
N=C1CCCC1C(=S)SCCC(N)=O (stereo not drawn)	13%	11	3%	1%	5%
NC(c1csc(Nc2nncc3ccccc23)n1)c1ccccc1Cl (stereo not drawn)	29µM*	-22	?	15µM*	-23%
CC(=O)Oc1ccccc1C1=NN(C(=O)/C=C/c2ccccc2)C(c2ccccc2)C1 (stereo not drawn)	?	-15	-28%	18µM*	-29%
N#CCCN(C(=O)COC(=O)CCc1nc2ccccc2c(=O)[nH]1)c1ccccc1F	-10%	-6	2%	-11%	-8%
CCOc1ccccc1NC(=S)NNS(=O)(=O)c1c(C)cc(C)cc1C	-10%	0	9%	-13%	7%
COc1cccc(OC)c1C(=O)NNS(=O)(=O)c1ccc2ccccc2c1	-9%	19	7%	1%	2%
CN(C)Cc1ccccc1C(O)(c1ccccc1)c1ccccc1	29µM*	-71*	?	?	-10%
Cc1cc(-c2cc(NC=O)c3ncc(-c4cccc(C(=O)NCCN(C)C)c4)n3c2)cc(C)c1O	?	-3	26µM*	?	26µM*
COCCOC(=O)c1c(C)oc2ccc(O)c(CN3CCC(C)CC3)c12 (tested in a mixture with another compound)	?	-52*	-5%	?	-2%
Cn1c(=O)n(CCCc2ccccc2)c(=O)c2c1nc1n2CCN1c1ccccc1	7.3µM*	nt	nt	6.5µM*	nt
COc1ccc(C)cc1NC(=O)C1CCCN(S(=O)(=O)c2ccc3[nH]c(=O)ccc3c2)C1 (stereo not drawn)	?	27	1%	?	-6%
CNS(=O)(=O)c1ccc(CNC[C@H]2O[C@@H](n3cc(C)c(=O)[nH]c3=O)C[C@@H]2O)cc1	2%	15	-3%	-4%	13%
CCc1ccc(C(O)(CNCc2ccccc2)c2ccccc2)cc1 (stereo not drawn)	23µM*	-10	-12%	21µM*	-1%
O=C(CCl)c1ccc2[nH]c(=O)oc2c1	2.6µM*	?	1%	3.3µM*	-2%

Screens (PubChem BioAssay)
